This is part of a sample that, as a whole, favours compounds with a hit. Of some 83,000 tested, about 20% had one in any assay.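 Plates (96-well) were seeded with cells, treated with compound at one concentration, and incubated for 48 hours before percent growth was determined.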 A number with no mark means an inactive call. Active and inactive are the calls of the source. How the source made its calls: active means growth percent below 10; inactive means the rest.
Test system: T-47D breast
Experiment: NCI-60 one-dose screen, 48 h (100 = growth as untreated, 0 = no growth, -100 = all killed)
Details: 10 µM unless noted

SMILES | growth
COc1cnc2c(c1)C(=O)c1c-2n(CCCNC(C)C)c(=O)c2cc(Cl)ccc12 | -84.3% (active)
Cc1nn(-c2cccc(Cl)c2)c(C)c1N=Nc1ccc(Br)cc1 | 80.5%
Cc1ccc(C(CN(C)C)C(=O)c2ccccc2)cc1 (stereo unspecified) | 33%
CCCCCCCCCCCCCCCCCC(=O)[O][Sn]([CH2]CCC)([CH2]CCC)[CH2]CCC | -78.9% (active)
Cc1c2c(cc3c1[nH]c1ccccc13)C=NCC2 | 73.7%
COc1ccc(C(=O)C(CN(C)C)c2ccc(OC)cc2)cc1 (stereo unspecified) | 56.7%
CC(=O)O[C@H]1CC[C@]2(C)[C@H]3CC=C4[C@@H]5CC(C)(C)CC[C@]5(C(=O)OCC(COC(=O)C(Cl)Cl)(COC(=O)C(Cl)Cl)NC(=O)C(Cl)Cl)CC[C@@]4(C)[C@]3(C)CC[C@H]2C1(C)C | 32.7%
COc1ccc2c(c1)C1=NN(C(=O)CO)[C@H](c3ccc(OC(F)(F)F)cc3)[C@@H]1CC2 | 82.1%
COc1ccc(Cl)cc1Nc1nc(C(F)(F)F)ccc1C(=O)NN | 29.4%
CC(C)c1cccc(C#N)c1 | 95.7%
COc1ccc2nc3ccccc3c(NCc3ccc(C)cc3)c2c1 | 30.6%
CS(=O)(=O)c1ccc(C(=O)N/N=C/c2ccccc2Cl)cc1 | 87.5%
CC(C)(C)c1ccc(C(=O)Nc2sc3cc(O)ccc3c2C(N)=O)cc1 | 61.5%
COc1cc(/C=C\c2cc(/C=C\c3ccc(O)c(OC)c3)n(C(=O)Nc3ccc(C(F)(F)F)cc3)n2)ccc1O | 47.4%
CCOC(=O)c1cc(N)nc2ccccc12 | 93.7%
CCSCC1CC(O)(c2ccccc2)C(c2ccccc2)C(c2ccc(F)cc2)O1 (stereo unspecified) | -17.5% (active)
CN1C2CCC1/C(=C\c1ccc(Cl)cc1)C(=O)/C2=C/c1ccc(Cl)cc1 | 59.7%
CCOC(=O)C1=C(C)NC(=S)NC1c1ccccc1 (stereo unspecified) | 96.2%
C=C1C(=O)O[C@H]2[C@H]1CC/C(COC(=O)N[C@@H](Cc1c[nH]c3ccccc13)C(=O)OC)=C\CC[C@@]1(C)O[C@@H]21 | -16.9% (active)
Cc1nc(N)nc2c1CCC(Nc1ccccc1)S2 (stereo unspecified) | 101%
COc1cc(OC)cc(-c2ccc(-c3ccc(C(=N)N)s3)s2)c1 | -70.2% (active)

Test system: BT-549 breast
Experiment: as above
Details: 10 µM unless noted

SMILES | growth
C=C1C(=O)O[C@H]2[C@H]1CC/C(COC(=O)NCc1ccc(Cn3c(=O)sn(CCCl)c3=O)cc1)=C\CC[C@@]1(C)O[C@@H]21 | 59.4%
c1ccc(-c2nnn(-c3ccccc3)n2)cc1 | 87.5%
CC(C)N(C(=S)SSC(=S)N(C(C)C)C(C)C)C(C)C | 107%
Cc1ccc2c(C)c3c(ccc4ccccc43)c[n+]2c1 | 37%
O=C(N/N=C/c1ccc([N+](=O)[O-])cc1)c1ccccc1Nc1ccnc(C(F)(F)F)c1 | 87.4%
CC(C)CC1NC(=O)C(CC(C)C)N(CO)C1=O (stereo unspecified) | 101%
Cc1ccccc1C1CC(=O)c2ccccc2C1C (stereo unspecified) | 131%
O=C1/C(=C/N2N=C(c3ccc(Cl)cc3)CC2c2ccccc2O)SC(=S)N1c1cccc(C(F)(F)F)c1 (stereo unspecified) | 71.7%
CN(C)CC(=O)c1ccc2cc(Br)c3ccccc3c2c1 | 60.2%
CCN(C(=O)CCl)C(C)(C)C(SSSC(c1ccc(Cl)cc1)C(C)(C)N(CC)C(=O)CCl)c1ccc(Cl)cc1 (stereo unspecified) | 85.8%
COc1ccc(NC(=O)Cn2c(=O)sc3c(-c4ccc(Cl)cc4)cc(-c4ccc(Cl)cc4)nc32)cc1 | 87.6%
COc1cccc(/C=N\Nc2ccc([N+](=O)[O-])cn2)c1O | 71.8%
CCN(CC)CC(=O)Nc1c(C)cc(C(=O)NN)cc1C | 117%
CCCC(CCC)(C(N)=O)C(=O)O | 98.7%
COc1cnc2c(c1)C(=O)c1c-2n(CCCNC(C)C)c(=O)c2cc(Cl)ccc12 | 30.9%
Cc1nn(-c2cccc(Cl)c2)c(C)c1N=Nc1ccc(Br)cc1 | 97.6%
CCCCCCCCCCCCNC(=O)N[C@H](C(=O)N[C@H]1/C=C/OCCNC(=O)/C=C/[C@H](C(C)C)NC1=O)C(C)C | -7.12% (active)
Cc1ccc(C(CN(C)C)C(=O)c2ccccc2)cc1 (stereo unspecified) | -4.79% (active)

SMILES | growth
CCCCCCCCCCCCCCCCCC(=O)[O][Sn]([CH2]CCC)([CH2]CCC)[CH2]CCC | -94.3% (active)
Cc1c2c(cc3c1[nH]c1ccccc13)C=NCC2 | 79.6%
COc1ccc(C(=O)C(CN(C)C)c2ccc(OC)cc2)cc1 (stereo unspecified) | 2.74% (active)
CC(=O)O[C@H]1CC[C@]2(C)[C@H]3CC=C4[C@@H]5CC(C)(C)CC[C@]5(C(=O)OCC(COC(=O)C(Cl)Cl)(COC(=O)C(Cl)Cl)NC(=O)C(Cl)Cl)CC[C@@]4(C)[C@]3(C)CC[C@H]2C1(C)C | 75.2%
COc1ccc2c(c1)C1=NN(C(=O)CO)[C@H](c3ccc(OC(F)(F)F)cc3)[C@@H]1CC2 | 127%
COc1ccc(Cl)cc1Nc1nc(C(F)(F)F)ccc1C(=O)NN | 20.2%
CC(C)c1cccc(C#N)c1 | 102%
COc1ccc2nc3ccccc3c(NCc3ccc(C)cc3)c2c1 | 51.6%
CS(=O)(=O)c1ccc(C(=O)N/N=C/c2ccccc2Cl)cc1 | 92.7%
CC(C)(C)c1ccc(C(=O)Nc2sc3cc(O)ccc3c2C(N)=O)cc1 | 85.4%
COc1cc(/C=C\c2cc(/C=C\c3ccc(O)c(OC)c3)n(C(=O)Nc3ccc(C(F)(F)F)cc3)n2)ccc1O | 19%
CCOC(=O)c1cc(N)nc2ccccc12 | 105%
CCSCC1CC(O)(c2ccccc2)C(c2ccccc2)C(c2ccc(F)cc2)O1 (stereo unspecified) | -12.1% (active)
CN1C2CCC1/C(=C\c1ccc(Cl)cc1)C(=O)/C2=C/c1ccc(Cl)cc1 | 70.6%
CCOC(=O)C1=C(C)NC(=S)NC1c1ccccc1 (stereo unspecified) | 110%
C=C1C(=O)O[C@H]2[C@H]1CC/C(COC(=O)N[C@@H](Cc1c[nH]c3ccccc13)C(=O)OC)=C\CC[C@@]1(C)O[C@@H]21 | 45.3%
COc1cc(OC)c2sc(-c3ccc(-n4cncc4-c4ccc(OC)c(N)c4)cc3)nc2c1 | 75.2%

Reference: PubChem BioAssay (NCI)
